Assay outcomes (PubChem)
In the library only some 10% were active in any assay of this set; here they are far more common.
RORgamma inh: blocks mouse ROR gamma transcriptional activity. Drosophila S2 Gal4-RORgamma UAS-luciferase reporter, 20 h. P51450. actives 5.4% (n = 310,000). Potency, µM (titrated, usually from 53.6 µM), usual class: inhibitors; further: nearly all actives have a fitted effect of over 60% in size
Target sequence (P51450 whole entry, looked up, the tested form may be a part): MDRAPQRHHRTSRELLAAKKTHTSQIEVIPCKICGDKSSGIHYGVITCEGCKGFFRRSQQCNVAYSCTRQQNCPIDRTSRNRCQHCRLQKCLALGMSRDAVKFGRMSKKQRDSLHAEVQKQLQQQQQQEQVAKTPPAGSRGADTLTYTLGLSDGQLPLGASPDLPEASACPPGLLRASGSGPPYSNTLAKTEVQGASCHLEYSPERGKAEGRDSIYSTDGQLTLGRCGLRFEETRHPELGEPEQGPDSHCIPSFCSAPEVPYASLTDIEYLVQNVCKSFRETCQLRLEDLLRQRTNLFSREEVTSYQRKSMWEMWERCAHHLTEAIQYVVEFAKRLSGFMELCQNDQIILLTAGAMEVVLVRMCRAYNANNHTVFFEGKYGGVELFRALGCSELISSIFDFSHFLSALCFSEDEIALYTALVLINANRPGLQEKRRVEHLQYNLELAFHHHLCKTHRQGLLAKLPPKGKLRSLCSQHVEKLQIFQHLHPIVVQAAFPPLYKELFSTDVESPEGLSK
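Stably transfected Drosophila Schneider cells are the test system, with ROR gamma fused to Gal4 and luciferase under UAS control; luminescence is read after 20 hr of 700 uM copper sulfate induction at ambient temperature.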
KB-3-1 cytotox: kills parental KB-3-1 adenocarcinoma cells; actives 1.4% (n = 400,000); AID 1347075; KB-3-1 viability, CellTiter-Glo ATP luminescence, 72 h; Potency, µM (titrated, usually from 46.1 µM), usual class: cytotoxic; further: nearly all actives have a fitted effect of over 60% in size
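Here the drug-naive KB-3-1 line serves as comparator for MDR sub-line selectivity; cells received compound titrations, 72 h at 37 °C, then CellTiter-Glo readout.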
KB-V1 cytotox: kills drug-selected multidrug resistant KB-V1 cells | KB-V1 MDR cells viability, CellTiter-Glo, 72 h | Potency, µM (highest dose often 46.1 µM), actives largely listed as cytotoxic | actives 3.4% (n = 400,000); further: nearly all actives have a fitted effect of over 60% in size
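In this primary screen, KB-V1 cells overexpressing P-gp are incubated with library compounds (lowest to highest concentration) for 72 h at 37 degrees C before a luminescent ATP viability read.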
MCF10A rereplic: inducers of DNA re-replication in MCF 10A breast cells. actives 2.9% (n = 350,000). MCF 10A DNA re-replication, Hoechst nuclear intensity, 48 h. Potency, µM (highest dose often 46.1 µM), hits mostly activators; further: nearly all actives have a fitted effect of over 50% in size
VP16 counter: Gal4-VP16 reporter inhibition counter-screen. Drosophila S2 Gal4-VP16 UAS-luciferase, luminescence, 20 h. Potency, µM (doses to about 53.6 µM), usual class: inhibitors. actives 3.5% (n = 310,000);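 further: Gal4-VP16 expression switched on by copper sulfate through the metallothionein promoter; nearly all actives have a fitted effect of over 50% in size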
SW480 rerep: inducers of DNA re-replication in SW480 colon cancer cells; SW480 DNA re-replication, Hoechst DNA content imaging, 48 h; Potency, µM (titrated, usually from 46.1 µM), usual class: activators; actives 1.8% (n = 340,000); AID 624297; further: nearly all actives have a fitted effect of over 55% in size
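250 cells/well; 23 nL cpd via pin tool; 48 hr, 37 C, 5% CO2; Hoechst 40 min; imager read of total nuclear intensity, ex 405/em 500-530 nm.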
Of the large screens only hits and unclear results are named; the others gave an inactive call; ! = a repeat was not active. The call rests on the fitted dose curve; in most records, active means well fitted curve in the direction sought with a large enough effect; inconclusive means small, poorly fitted or top-dose-only effect, or another doubt; inactive means no such curve, though single readings can be large; an effect the other way counts as inactive or inconclusive.

CCCCCCCCN1C(=O)[C@H](CC(=O)NCCCOCCCC)C[C@@]2(C(=O)OC)CCCCC=C12	KB-3-1 cytotox inconclusive, KB-V1 cytotox 13µM (no result: RORgamma inh, MCF10A rereplic, VP16 counter, SW480 rerep)
O=C(O)CSc1cc(C(=O)c2cc(F)ccc2O)cn2c(=O)c3c(-c4ccccc4)csc3nc12	RORgamma inh 35µM, MCF10A rereplic 13µM
Cc1cccc(C2=NN(c3ccccc3)[C@@H](C(=O)N3CCOC3=O)[C@@H]2c2ccccc2)c1	MCF10A rereplic inconclusive, SW480 rerep 16.4µM
Cc1ccccc1-c1nc(-c2ccccn2)no1	RORgamma inh 7.08µM, KB-3-1 cytotox inconclusive, KB-V1 cytotox inconclusive, VP16 counter 7.94µM
CC(=O)Nc1ccc(NC(=S)NC(=O)/C=C/c2ccc(Cl)cc2)cc1	none
CCCCCCC1CC(=CN(C)C)C(=O)O1 (centres undefined)	none (no result: RORgamma inh, MCF10A rereplic, VP16 counter, SW480 rerep)
O=C(NC1(C(F)(F)F)N=C(c2ccccc2)NC1=O)c1ccc(Cl)cc1Cl (centres undefined)	KB-V1 cytotox 18µM
FC(F)(F)c1ccccc1-c1nc(NCc2cccnc2)c2ccccc2n1	none (no result: KB-3-1 cytotox, KB-V1 cytotox, MCF10A rereplic, SW480 rerep)
Cc1ccc(N2CCN(CC(O)COc3ccccc3)CC2)cc1 (centres undefined)	KB-V1 cytotox inconclusive
Cc1ccc(/C=N/NC(=O)CN(Cc2ccccc2)S(=O)(=O)c2ccc3c(c2)OCCO3)cc1	KB-V1 cytotox 5.8µM, SW480 rerep inconclusive
CCCCNC(=O)C1(C)CCN1C(=O)c1ccc(F)cc1Cl (centres undefined)	none (no result: RORgamma inh, MCF10A rereplic, VP16 counter, SW480 rerep)
COCCCn1c(SCC(=O)N2CCOCC2)nc2ccccc2c1=O	none
CCOC(=O)c1c(C)c(-c2ccccc2)n(CC(=O)NCCc2ccc(C)cc2)c1C	none (no result: RORgamma inh, MCF10A rereplic, VP16 counter, SW480 rerep)
Oc1ccc(N=Nc2ccc3c(c2)OCO3)c2ccccc12	RORgamma inh 0.13µM, VP16 counter 0.63µM (no result: KB-3-1 cytotox, KB-V1 cytotox, MCF10A rereplic, SW480 rerep)
CCOc1ccc(-n2c(C)cc(/C=C3/C(=N)N4C(=NC3=O)SN=C4S(C)(=O)=O)c2C)cc1	MCF10A rereplic 15µM
CCn1c(=O)cc(SCC(=O)N2CCN(c3ccccc3F)CC2)c2ccccc21	KB-V1 cytotox 23µM!, MCF10A rereplic inconclusive
COc1cccc(-c2nc(CS(=O)CC(=O)NCc3ccc4c(c3)OCO4)c(C)o2)c1 (centres undefined)	none
CN(C)N1C(N)=C(C#N)C(c2cccc3ccccc23)C2=C1CC(c1ccccc1)CC2=O (centres undefined)	KB-3-1 cytotox 13µM, KB-V1 cytotox 21µM, MCF10A rereplic 15µM, SW480 rerep inconclusive
C/C(=N\N=C(/N)c1nonc1N)c1ccc2c(c1)OCO2	KB-3-1 cytotox 6.5µM, KB-V1 cytotox 1.5µM
Cc1cccc(C)c1NC(=O)C1(C)CN(S(C)(=O)=O)CC(=O)N1CCc1c[nH]c2ccccc12 (centres undefined)	none (no result: RORgamma inh, MCF10A rereplic, VP16 counter, SW480 rerep)
COc1ccccc1/C=C/c1nc2ccccc2c(=O)o1	none (no result: RORgamma inh, VP16 counter)
COc1ccc(C(=O)Nc2ccc(-c3nc4ncccc4o3)cc2C)cc1Br	none (no result: RORgamma inh, MCF10A rereplic, VP16 counter, SW480 rerep)
CCC(C)NC(=O)C(=O)Nc1c2c(nn1-c1ccccc1)CS(=O)(=O)C2 (centres undefined)	none (no result: RORgamma inh, MCF10A rereplic, VP16 counter, SW480 rerep)
O=C(NNC(=O)c1cc2ccccc2oc1=O)c1ccccc1[N+](=O)[O-]	VP16 counter inconclusive
Cc1cccc(OCc2nnc(SCC(=O)N(C(C)C)C(C)C)n2Cc2ccco2)c1C	KB-V1 cytotox 10µM, MCF10A rereplic inconclusive, SW480 rerep 21µM
COC(=O)C1CCN(C2CN(Cc3ccc(C)cc3)S(=O)(=O)C2)CC1 (centres undefined)	none (no result: RORgamma inh, MCF10A rereplic, VP16 counter, SW480 rerep)
Cc1cccc(C(=O)NC(=S)N2CCN(C)CC2)c1	RORgamma inh 1.3µM, VP16 counter 8.9µM
CCCCc1ccc(NC(=S)N2CCCC2)cc1	RORgamma inh 11.2µM, VP16 counter 10µM
CCc1cccc(CC)c1NC(=S)Nc1ccccc1	RORgamma inh 13µM, VP16 counter inconclusive
Cc1cccc(N2CCN(C(=O)Nc3cn(CC(C)C)c(=O)c4ccccc34)CC2)c1C	none (no result: RORgamma inh, MCF10A rereplic, VP16 counter, SW480 rerep)
CCOc1ccc(/C=C/c2nc(C#N)c(NCCCN(C)C)o2)cc1	MCF10A rereplic 6.5µM, SW480 rerep 18µM
Cc1ccc(-c2nc(CS(=O)CC(=O)NCc3ccc(F)cc3)c(C)o2)cc1 (centres undefined)	RORgamma inh 11.2µM
Cc1ccc(OCCCn2cc(C#N)c3ccccc32)cc1	KB-3-1 cytotox inconclusive, KB-V1 cytotox 16.4µM, SW480 rerep inconclusive
COc1ccc(C2C(C(C)=O)=C(O)C(=O)N2c2nc3ccccc3s2)cc1OC (centres undefined)	MCF10A rereplic 2.3µM, SW480 rerep inconclusive
O=C(Nc1ccc2nc3n(c(=O)c2c1)CCCC3)c1ccccc1F	none
Cc1cccc(-c2nnc(SCc3ccccc3)o2)c1	RORgamma inh 14µM
COc1cccc2sc3cc(C#CC4(O)CCCCC4)ccc3c(=O)c12	MCF10A rereplic inconclusive (no result: RORgamma inh, VP16 counter)
OC[C@@H]1CN(Cc2ccc3c(c2)OCO3)C[C@H](n2cnc3c(NCc4ccc(F)cc4)ncnc32)O1	none (no result: RORgamma inh, MCF10A rereplic, VP16 counter, SW480 rerep)
CC(=O)c1cccc(NC(=O)CC2S/C(=N/N=C/c3cccs3)NC2=O)c1 (centres undefined)	RORgamma inh inconclusive
CC(C)Cn1c(=O)c(C(=O)Nc2cnccn2)c(O)c2ccccc21	none
CCOc1ccc(NC(=O)C(C)n2c(=O)cc(C)c3c(C)nn(-c4ccccc4)c32)cc1 (centres undefined)	none (no result: RORgamma inh, MCF10A rereplic, VP16 counter, SW480 rerep)
CC(C)OCCCNC(=O)C(=O)Nc1c2c(nn1-c1ccccc1)CS(=O)(=O)C2	none (no result: RORgamma inh, MCF10A rereplic, VP16 counter, SW480 rerep)
CCn1c(=O)cc(SCC(=O)N(C)Cc2ccccc2)c2ccccc21	KB-V1 cytotox 4.6µM
O=C1N(c2ccccc2C(F)(F)F)O[C@@]1(c1ccccc1)C1CCCC1	MCF10A rereplic 16µM (no result: RORgamma inh, VP16 counter)
CCN1CCN(C(=S)NC(=O)c2cccs2)CC1	RORgamma inh 6.3µM, VP16 counter inconclusive
COCC(=O)N1CCC(Oc2ccc(C(=O)NCCc3ncccc3C)cc2)CC1	none
CC1CCN(c2c(NCc3ccc(C(=O)N4CCc5ccccc54)cc3)c(=O)c2=O)CC1	RORgamma inh inconclusive, KB-3-1 cytotox 1.64µM, MCF10A rereplic 3.66µM, SW480 rerep 6.51µM
CCOc1ccc(N(CC(=O)N2CCOCC2)S(=O)(=O)c2ccc(F)cc2)cc1	KB-V1 cytotox inconclusive
CSCCC(NS(=O)(=O)c1ccc(Cl)cc1)C(=O)OCc1c(Cl)cccc1Cl (centres undefined)	KB-3-1 cytotox inconclusive, KB-V1 cytotox 7.3µM, MCF10A rereplic 16µM, SW480 rerep inconclusive
COc1ccc(S(=O)(=O)NC(=O)C2(C)CCN2C(=O)Cc2ccc(C(C)(C)C)cc2)cc1 (centres undefined)	none (no result: RORgamma inh, MCF10A rereplic, VP16 counter, SW480 rerep)
O=C(Nc1nc(-c2ccccn2)cs1)c1ccc(S(=O)(=O)N2CCCCC2)cc1	RORgamma inh 1.6µM, VP16 counter 6.3µM (no result: KB-3-1 cytotox, KB-V1 cytotox, MCF10A rereplic, SW480 rerep)
